3CLpro inhibitor – SARS-CoV 3CLpro protease inhibition | AID 1706 | recombinant SARS-CoV 3CLpro, quenched FRET peptide cleavage | inhibition, % at 6 µM | hit rate 0.14% among 290,000 | P0C6X7; in the data active = inhibition above about 12%
Yp Topo-I inh – inhibitors of Yersinia pestis topoisomerase I | Y. pestis Topo-I cleavage product accumulation, plate reader | activity, % at 10 µM | hit rate 0.064% among 360,000 | AID 504884; in the data active = activity above about 50%, passing the limit was not always enough
MazF activator – MazEF (E. coli) toxin RNase activation | hit rate 0.32% among 350,000 | AID 504720 | FAM/BHQ RNA-DNA oligo cleavage fluorescence, 5 h | activation, % at 20 µM | P0AE70; in the data active = activation above about 50%
Target sequence (P0AE70 whole entry, looked up): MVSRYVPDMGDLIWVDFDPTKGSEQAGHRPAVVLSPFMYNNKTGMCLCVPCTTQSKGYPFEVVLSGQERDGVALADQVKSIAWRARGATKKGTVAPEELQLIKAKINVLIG
PriA SSB inh – inhibitors of Klebsiella pneumoniae PriA binding to SSB C-terminal tail; AID 1272365; inhibition, % at 33 µM; hit rate 0.6% among 430,000; AlphaScreen SSBct-PriA binding, biotinylated peptide; in the data active = inhibition mostly above about 37%, no sharp cut-off; inactive = mostly below about 20%;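 note: plate controls were negative control peptide for no effect and reference peptide for full effect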
* marks the source's active call; other numbers are inactive results; . = no result shown; + = active, no number; ! = not active in a repeat. Most compounds without a hit are left out; they make up all but 0.9% or so of the library.

SMILES	3CLpro inhibitor	Yp Topo-I inh	MazF activator	PriA SSB inh
N#CC(C#N)=C1C=C2C=C(N3CCCCC3)CCC2CC1 (configuration not stated)	-81.6	.	+	-14.5
CCc1ccc(NC(=O)CSc2nc3ccsc3c(=O)n2CCC(=O)O)cc1	5.8	-2.8	-5.7	0.7
Cc1ccccc1C1=C/C(=C(\SS/C(C(=O)c2ccc(OCC(=O)O)c(Cl)c2Cl)=C2\C=C(c3ccccc3C)SS2)C(=O)c2ccc(OCC(=O)O)c(Cl)c2Cl)SS1	.	2.1	-40.4	62.1*
Cc1cccc(Nc2nc(N)c([N+](=O)[O-])c(N3CC(C)OC(C)C3)n2)c1 (configuration not stated)	-2.1	0.7	3.1	23.2
O=C(c1ccc2c(=O)nc3c(-c4ccccc4)n[nH]n3c2c1)N1CCN(c2ccccn2)CC1	.	.	.	-10.0
Cc1ccc(-c2ccc(N3CCN(S(=O)(=O)CCc4ccccc4)CC3)nn2)c(C)c1	.	.	.	-15.0
FC(F)Oc1ccc(NC(=S)NCc2nc3ccccc3[nH]2)cc1	1.3	-4.5	-5.5	1.8
C=CCSc1ncc(-c2ccc(OC)cc2)n1-c1cccc(Cl)c1	.	.	.	32.0*
O=C(NC1CCCCC1)N(Cc1cnc2ccccn12)c1ccccc1	.	.	.	-5.0
COc1ccc(N2C[C@@H](c3nc4ccccc4n3C/C=C/c3ccccc3)CC2=O)cc1	.	.	.	-5.0
Cc1ccc(OCC(=O)N2C3CCC2CC(S(=O)(=O)c2ccccc2)C3)cc1 (configuration not stated)	.	.	.	79.0*
O=C1OC(c2cccs2)=N/C1=C\c1ccc(-c2cccc(Cl)c2)o1	-2.5	2.0	-30.9	91.2*
Cc1nnsc1C(=O)N1CCC2(CC1)OC(=O)c1ccccc12	.	.	.	-23.0
CC(=O)Nc1ccc(NC(=O)CCc2csc(NC(=O)c3ccc[nH]c3=O)n2)cc1	.	.	.	-3.0
O=[N+]([O-])c1ccc(Nc2ccc(Oc3ccc(Nc4ccc([N+](=O)[O-])c5nonc45)cc3)cc2)c2nonc12	.	.	.	43.6
COCC(=O)N1CCCc2ccc(NC(=O)c3cc(Br)cs3)cc21	.	.	.	0.0
COc1ccc2nc(N(CCN3CCOCC3)C(=O)c3cc(C)no3)sc2c1	.	.	.	-4.0
CCCc1cc(=O)[nH]c2nnc(SCC(=O)Nc3ccc(C)c(Cl)c3)n12	.	.	.	-16.0
Cc1ccc(-c2csc(NC(=O)CSc3nc4ccccc4c(=O)n3CCCN(C)C)n2)cc1	3.3	2.3	0.2	54.8*
Cc1ccc(-c2csc(NC(=O)c3cccc([N+](=O)[O-])c3C(=O)O)n2)cc1	10.1	2.6	1.2	-14.3
O=C(NCc1cccc(-c2nccs2)c1)c1cc(C2CC2)on1	.	.	.	20.0
CC(Cc1ccccc1)[n+]1cc(N=C(N)[O-])on1 (configuration not stated)	.	.	.	-3.5
C=C(C)C(=O)Nc1cccc(C2=NOC3(C2)C[C@@H](C(N)=O)N(C(=O)CCCCC)C3)c1 (some centres not stated)	.	.	2.3	61.4*
CSc1cccc(Nc2ccc(S(=O)(=O)N3CCOCC3)cc2[N+](=O)[O-])c1	.	39.5	2.8	38.4*
CCOc1ccc(S(=O)(=O)NN)cc1	-1.3	-1.6	50.3*	-9.4
SMILES	3CLpro inhibitor	Yp Topo-I inh	MazF activator	PriA SSB inh
Cc1ccccc1N=Nc1c(O)[nH]c2ccccc12	.	3.9	481.6*	-0.5
NC(=NOC(=O)COc1ccc2ccccc2c1)c1ccncc1	.	.	.	-3.5
Cc1ccc(N2C[C@@H](c3nc(C4CC4)no3)CC2=O)cc1C	.	.	.	-9.0
c1cc2c(cc1Nc1nc(Nc3ccc4c(c3)OCO4)nc(N3CCOCC3)n1)OCO2	.	.	.	20.0
Cc1ccc(-c2ccccc2NC(=O)CS(=O)CC(=O)Nc2ccc(C)c(Cl)c2)o1 (configuration not stated)	4.5	27.6	385.2*	4.6
Oc1ccc(CSCc2ccccc2)c2cccnc12	.	.	.	10.3
CCOc1ccc(Nc2ccc([N+](=O)[O-])c3nonc23)cc1	2.1	-10.3	16.5	77.5*
Cc1cc(N(C)C)ccc1N=Nc1ccc(N)cc1	.	-14.3	-10.0	92.6*
CN(C)S(=O)(=O)c1cccc(NC(=S)NN=Cc2ccc(O)c(O)c2O)c1	.	.	.	102.1*
Cc1c(C(=O)Nc2ccc(S(=O)(=O)Nc3ncccn3)cc2)oc2ccc(Cl)cc12	2.3	-8.4	-0.6	3.9
Cc1nsc(C(=O)NCCCOC(C)C)n1	.	.	.	-4.0
COc1ccccc1C(C)Nc1ccc(S(=O)(=O)N2CCN(C)CC2)cc1[N+](=O)[O-] (configuration not stated)	.	-12.8	-2.7	56.6*
CCCCN1CC(=O)N2[C@H]3c4cc(Br)ccc4OC[C@@H]3[C@H](C(=O)OCC)[C@]2(C)C1=O	.	26.7	8.2	-16.4
CCOC(=O)C1CCCN(c2ncnc3[nH]ncc23)C1 (configuration not stated)	.	.	.	-10.0
COCC(=O)N1CCCc2ccc(NC(=O)Cc3ccsc3)cc21	.	.	.	35.0*
OCc1nc2ccccc2n1Cc1ccc(F)cc1	.	.	.	-1.0
COc1ccnc(CSC(N)=Nc2ccccc2OC)c1	-3.1	-4.1	3.1	40.4*
COc1ccc2nc(C)cc(SCC(=O)NNC(=O)COc3cccc4ccccc34)c2c1	2.1	48.5	2.6	-11.4
COc1ccccc1Nc1ccc(C(=O)O)cc1[N+](=O)[O-]	0.1	-8.2	-0.2	11.8
Cc1nc2ccc(NC(=O)Nc3ccc4c(c3)OCO4)cc2c(=O)n1-c1ccc(Cl)cc1	.	.	.	-8.0
O=C(Cn1c(=O)oc2ccccc21)N1CC(S(=O)(=O)c2ccc(F)cc2)C1	.	.	.	-2.0
C[C@H](NC(=O)c1cc2c(cn1)[nH]c1ccccc12)C(=O)O	1.7	-2.9	-1.2	-10.9
Cc1ccc2c(n1)sc1c(-c3ccccc3)c(C#N)c(N)nc12	-6.0	-0.8	51.9*	-10.7
COc1ccc(CN2CC(=O)N3[C@H]4c5ccccc5OC[C@@H]4[C@H](c4ccccc4)[C@]3(C)C2=O)cc1	.	-0.5	52.0*	1.8
C=CCn1c(=N)c(S(=O)(=O)c2ccc(C)c(C)c2)cc2c(=O)n3ccccc3nc21	0.2	-3.1	183.4*	9.8
SMILES	3CLpro inhibitor	Yp Topo-I inh	MazF activator	PriA SSB inh
Cc1nn(-c2ccccc2)c(N)c1N=Nc1cccc(S(=O)(=O)N2CCOCC2)c1	8.2	0.9	5.1	47.0*!
Cc1nc(-c2ccccc2NC(=O)c2cc(-c3cccs3)nn2C)cs1	.	.	.	-8.0
COc1cccc(NC(=O)NCCn2ccnc2-c2ccccn2)c1	.	.	.	-3.0
CCCCC(=O)NN=Cc1ccc(Sc2cccc3cccnc23)o1	.	.	.	100.4*
Cc1cccc(NC(=O)CSc2cccc3cccnc23)c1	-1.7	3.0	7.4	49.0*
CCOc1c[nH]c(C(=O)Nc2ccc3c(c2)OCCO3)cc1=O	.	.	.	8.0
COc1ccc2nc(C)cc(SCC(=O)NNC(=O)COc3ccc(C)cc3)c2c1	4.8	24.2	51.2*	-14.3
Cc1cc(NC(=O)c2cccc3ccccc23)n(-c2nc3c(cnn3-c3ccc(F)cc3)c(=O)[nH]2)n1	.	.	.	43.0*
CC(=NNC(=S)N1CCCC1)c1ccccn1	.	2.9	-0.8	.
Cc1cccc(N=Nc2c(O)[nH]c3ccc(Br)cc23)c1	6.2	-7.1	-57.7	-8.8
CC1=CC(C)(C)Nc2ccc(OC(=O)C(C)N3C(=O)c4ccccc4C3=O)cc21 (configuration not stated)	1.1	13.4	7.2	42.5*
COc1ccc2c(c1)-c1nc(N)sc1CC2	1.4	3.0	-20.2	13.4
CCN1C(=O)/C(=C2/SC(C)=C(C)N2CC)SC1=S	-7.9	-1.5	75.7*	-12.3
N#Cc1c(N)nc2c(C(N)=O)c(Nc3ccccc3)sc2c1-c1ccccc1	.	.	.	-7.0
COc1ccc(CNC(=O)C(C#N)c2nc3ccccc3nc2N2CCCC2)cc1 (configuration not stated)	-2.4	22.3	+	-13.2

From PubChem
